HIV RNase H inh-1: blocks HIV-1 RNase H cleavage of RNA/DNA duplex; inhibition, % at 10 µM; 65,000 compounds, 1.9% hits; P04585; RT-RNase H RNA/DNA duplex cleavage, fluorescence; in the data active means inhibition above about 50%
HIV RNase H inh-2: confirmation of HIV-1 reverse transcriptase RNase H inhibitors. shares compounds with HIV RNase H inh-1. Recombinant RT RNase H, fluorescent RNA/DNA duplex cleavage. inhibition, % at 10 µM. 1,000 compounds, 39% hits; in the data active means inhibition above about 48%; inconclusive means no clear call, values can overlap the other calls
Starred values were filed as active, the others as inactive; ? = inconclusive. Many of the other results were omitted from the sample, so hits are more common in it than they were.

SMILES | HIV RNase H inh-1 | others
Cc1onc(-c2ccccc2)c1C(=O)N1CCN(C/C=C/c2ccccc2)CC1 | -1
O=S1(=O)CC(O)C(Nc2ccccc2Cl)C1 (stereo unspecified) | -10
O=C(CN1C(=O)COc2ccccc21)N(Cc1ccccc1)Cc1ccccn1 | 84* | HIV RNase H inh-2=39
COc1ccccc1CNC(=O)c1cc2c(=O)n(C)c3ccccc3c2n1C | 89* | HIV RNase H inh-2=88*
Cn1cnc(S(=O)(=O)NCc2cccs2)c1 | -12
Cc1cc(Cl)ccc1OCCCC(=O)NC1CCN(C)CC1 | -15
O=C(CCCC(=O)N(CC(=O)NC1CCCC1)Cc1ccccc1)Nc1ccccn1 | 0
COc1cc(-c2nnc3sc(C4CCCCC4)nn23)cc(OC)c1OC | -22
COc1ccccc1-c1cc(C(=O)N2CCN(c3ccccc3OC)CC2)no1 | 78* | HIV RNase H inh-2=47
CCn1c(N)c(C(=O)NCc2cccnc2)sc1=S | -14
COc1ccc(S(=O)(=O)N(C)CC(=O)NCc2cccnc2)cc1C | -16
CC(C)(C)OC(=O)NC(CCCCNC=O)C(=O)O (stereo unspecified) | -9
O=C(NC1CCCC1)c1sc(=S)n2c1[nH]c(=O)c1ccccc12 | 30
Cn1nnc(NCc2cc(Br)ccc2OCc2cccs2)n1 | 2
CCn1ncc(C2=NOC(C(=O)NCc3ccccc3)C2)c1C (stereo unspecified) | 50* | HIV RNase H inh-2=26
N#Cc1c(N)oc(-c2ccc3c(c2)OCO3)c1-c1ccc2c(c1)OCO2 | -39
O=C(NCCCN1CCOCC1)c1ccc(CS(=O)(=O)Cc2ccc(Cl)cc2)o1 | 5
COc1ccc(OC)c(S(=O)(=O)Nc2ccc(O)c3ccccc23)c1 | 83* | HIV RNase H inh-2=?
CCOc1ccc2nc(NS(=O)(=O)c3ccc4c(c3)n(C)c(=O)n4C)sc2c1 | -39
O=C(Nc1cccc2ccccc12)c1ccc(Br)o1 | -6
Cn1cnnc1SCC(=O)N1CCC(Cc2ccccc2)CC1 | -5
COc1cc(-c2nn3c(-c4ccccn4)nnc3s2)cc(OC)c1OC | -11
CCCN1C2=NCCN2c2cc(C)c(C)cc21 | -13
COc1cccc(-c2nnc(NC(=O)c3cccc(F)c3)o2)c1 | -1
O=c1cc(CN2CCN(c3ccccc3)CC2)c2c(ccc3ccccc32)o1 | 4
SMILES | HIV RNase H inh-1 | others
COCc1cc(C)c(C#N)c(=S)[nH]1 | 37
Cc1cc(NC(=O)C(C)C)ncc1NC(=O)CCc1ccccc1 | -5
COC(=O)C1=C(C)N(C)C(C)=C(C(=O)OC)C1c1ccc(F)c(Br)c1 | -26
COCCN(C(=O)CCC(=O)Nc1ccccn1)C(C(=O)NC1CCCC1)c1ccc(OC)cc1 (stereo unspecified) | 0
COc1cccc(-n2nnnc2SCC(=O)NCc2ccco2)c1 | -16
COc1cccc(C(=O)Nc2ccc(-c3nc4ccccc4o3)c(O)c2)c1 | 66* | HIV RNase H inh-2=24
Nc1nc2c3ccccc3nc(C3CC3)n2n1 | -8
C=CCOC(=O)C1=C(C)NC(SCC(=O)Nc2ccc(C)c(Cl)c2)=C(C#N)C1c1ccco1 (stereo unspecified) | 94* | HIV RNase H inh-2=85*
Cc1cc(C)c2c(=O)n(CC(=O)NCCCN3CCOCC3)sc2n1 | 90* | HIV RNase H inh-2=77*
c1ccc(-c2cnnc(N3CCCCC3)n2)cc1 | -46
CC(C)OP(=O)(c1ccc(N(C)C)cc1)C(O)c1c(Cl)cccc1Cl (stereo unspecified) | -1
CC1(C)Cc2noc(N)c2C(C)(C)N1O | -5
O=C1C(=C2CCCCC2)SC(=S)N1Cc1ccco1 | 6
CS(=O)(=O)N(CCc1ccccc1)CC(=O)NCc1ccco1 | 8
COC(=O)C1=C(C)N=c2s/c(=C3\C(=O)Nc4ccccc43)c(=O)n2C1c1ccccc1 (stereo unspecified) | 90* | HIV RNase H inh-2=70*
Cc1ccc(NC(=O)CSc2nnc(Cn3c(=O)sc4ccccc43)n2C)cc1Cl | 11
CCCCCC(=O)N(O)C1CC(=O)N(c2ccccc2)C1=O (stereo unspecified) | 16
O=C(c1cc(-c2cccs2)on1)N1CCN(c2ccc(F)cc2)CC1 | -8
C=CCNc1nc(-c2c(C)nc3sccn23)cs1 | -11
Cc1ccc(OCC(=O)Nc2ccc(O)c(-c3nc4ccccc4o3)c2)cc1 | 70* | HIV RNase H inh-2=26
CCCc1nc2sc3c(SCC(=O)NCc4ccco4)ncnc3c2c2c1CCC2 | 40
COc1ccc(N2C(=O)C3CC(C)=C(C)CC3C2=O)c(OC)c1 (stereo unspecified) | -1
COc1ccc(-c2nnc3sc(-c4c(OC)cccc4OC)nn23)cc1 | 2
CCN(CC)c1ccc(C(=O)Nc2cccc(F)c2)cc1 | 6
O=C1C2C3C=CC(CO)(O3)C2C(=O)N1c1ccccc1-c1ccccc1 (stereo unspecified) | 61* | HIV RNase H inh-2=-5
SMILES | HIV RNase H inh-1 | others
Cc1ccc(-c2cc(C(=O)Nc3cccnc3)c3ccccc3n2)o1 | 69* | HIV RNase H inh-2=32
COc1cccc(NC(=O)c2cn(C)c(=O)c3cc(OC)c(OC)cc23)c1 | -13
CCCCCCC(N)CC(=O)O (stereo unspecified) | -3
COCCCNC(=O)CCS(=O)(=O)Cc1ccc(C)cc1 | -15
COC(=O)Cn1nnc(-c2cccc(OC)c2)n1 | -25
Cc1cc2cc(C(c3nnnn3CC3CCCO3)N3CCCc4ccccc43)c(=O)[nH]c2cc1C (stereo unspecified) | 52* | HIV RNase H inh-2=29
c1nc(NCCN2CCOCC2)c2sc3nc(N4CCOCC4)c4c(c3c2n1)CCC4 | -29
CC(C)(C)C1=Nn2c(nnc2-c2ccccn2)SC1 | 64* | HIV RNase H inh-2=70*
O=C(CCSc1nc2ccccc2o1)N1CCOCC1 | -4
Cc1ccccc1NC(=O)c1c(O)c2cccc3c2n(c1=O)CCC3 | 1
Cc1ccc(-c2nnn(CC(=O)N3CCN(c4ccccc4)CC3)n2)o1 | -3
O=C(NCC(=O)N(CC1CCCO1)C(C(=O)NC1CCCCC1)c1ccc(F)cc1)c1ccco1 (stereo unspecified) | 7
COc1ccc(OC)c(-c2cc(C(=O)N3CCN(c4ccccc4)CC3)no2)c1 | -11
COc1ccc(OC)c(N2C(=O)C(Cl)=C(N3CCOCC3)C2=O)c1 | 33
CCOC(=O)c1[nH]c(C)c(C(=O)c2cc(F)ccc2F)c1C | -86
N#CC1=C(N)SC(N)=C(C#N)C1CCC1CCCCC1 | 80* | HIV RNase H inh-2=?
CCC1(C)Cc2c(c(=O)n(-c3ccccc3)c3ncnc(N)c23)CO1 (stereo unspecified) | -14
CCOC(=O)CSc1nc2cc(OCC)ccc2cc1C#N | -7
COc1cc(NS(=O)(=O)c2ccc(NC(=O)COc3ccccc3C)cc2)nc(OC)n1 | 17
Cc1ccc(NC(=O)CCn2c(=O)oc3ccccc32)c(C)c1 | -5
Cc1noc(/C=C/N(C)C)c1S(=O)(=O)N1CCCC(C(=O)NCc2ccccc2Cl)C1 (stereo unspecified) | -11
COc1cccc(-c2nnc(NC(=O)c3ccccc3Br)o2)c1 | -3
